Screening results: PubChem, National Center for Advancing Translational Sciences (NCATS)
KCNH2 3.1 inh: qHTS for Inhibitors of KCHN2 3.1: Mutant qHTS; activity change, % (tested at about 1.8 µM); hit rate 0.95% among 340,000; Potassium voltage-gated channel subfamily H member 2, brain isoform KCNH2 3.1 (human); U2OS KCNH2 3.1, thallium flux FluxOr; stronger effect = lower value;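 active = maximum activity change below -70%; inconclusive = maximum activity change from -70% to -50%; inactive = maximum activity change above -50%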;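 also: thallium influx rate constant from kinetic fluorescence after stimulation buffer; % is scaled to controls: 0 for no effect and ±100 for the full control effect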
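Steps: virus added to U2OS suspension (4 h, RT, dark); medium with 10% FBS added, cells plated, 37 C overnight; FluxOr/Red40 loading buffer 45 min RT; stimulation buffer, 2 min kinetic read; rate constant normalized.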
ClpP mod: qHTS Assay for Activators of ClpP; purified B. subtilis ClpP, FRET peptide cleavage, 20 min; Potency, µM (top dose mostly 57.5 µM), for the others: top-dose activity change, negative = active; hit rate 1.9% among 340,000; active = well fitted falling curve with a large enough effect; inconclusive = small, poorly fitted or top-dose-only effect; inactive = no such curve, though single readings can be large or run the other way; also: potency is read from the fitted curve at half-maximal effect; the source files actives as falling curves though it sought activators and does not explain the sign; nearly all actives have a fitted effect of over 65% in size
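FRET quenching reversal measured ClpP activation: 10 microg/mL B. subtilis ClpP at pH 8 with the FRET-FV decapeptide, read at 430 nm after 320 nm excitation. The 20-min minus 0-min signal was scaled between DMSO/no-enzyme wells and ADEP (5.8 microM final).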
TRPV1 PAM: HTS Assay for Compounds that Act as Potentiators of the Vanilloid Receptor 1; Transient receptor potential cation channel subfamily V member 1 (Homo sapiens), Q8NER1; TRPV1-expressing cells, Fluo-8 calcium influx, capsaicin EC20 potentiation; potentiation, % at 8.33 µM; hit rate 0.02% among 320,000; AID 540277, 2011; in the data active = potentiation above about 80%; inconclusive = between about 30% and that limit; also: 0% is about no effect
Target sequence (Q8NER1 whole entry, looked up): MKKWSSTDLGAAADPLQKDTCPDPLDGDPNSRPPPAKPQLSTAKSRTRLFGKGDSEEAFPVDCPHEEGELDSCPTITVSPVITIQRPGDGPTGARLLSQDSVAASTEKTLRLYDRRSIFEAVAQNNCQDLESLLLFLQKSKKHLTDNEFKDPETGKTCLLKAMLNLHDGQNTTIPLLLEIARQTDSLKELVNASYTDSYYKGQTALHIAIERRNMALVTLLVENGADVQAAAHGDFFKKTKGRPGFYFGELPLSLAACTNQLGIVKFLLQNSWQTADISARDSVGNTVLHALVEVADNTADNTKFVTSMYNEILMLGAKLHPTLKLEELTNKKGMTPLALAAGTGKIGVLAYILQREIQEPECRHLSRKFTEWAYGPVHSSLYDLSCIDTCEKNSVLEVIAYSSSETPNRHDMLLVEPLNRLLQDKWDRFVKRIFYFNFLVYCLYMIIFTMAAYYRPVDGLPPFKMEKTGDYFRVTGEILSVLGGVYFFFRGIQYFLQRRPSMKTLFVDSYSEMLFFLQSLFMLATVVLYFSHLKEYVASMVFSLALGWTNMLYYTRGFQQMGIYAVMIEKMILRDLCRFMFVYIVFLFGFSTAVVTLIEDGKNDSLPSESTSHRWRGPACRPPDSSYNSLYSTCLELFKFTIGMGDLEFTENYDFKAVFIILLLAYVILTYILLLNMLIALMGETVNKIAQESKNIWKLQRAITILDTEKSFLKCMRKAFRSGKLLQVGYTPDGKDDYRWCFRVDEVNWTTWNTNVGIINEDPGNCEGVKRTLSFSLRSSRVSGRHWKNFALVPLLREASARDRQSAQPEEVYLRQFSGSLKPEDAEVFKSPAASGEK
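Fluo-8 calcium influx in TRPV1-expressing cells, kinetic read (ex 480/em 520 nm). Compound added and read 3 min for agonist activity, followed by capsaicin at EC20 final and 2 min further read for enhancement.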
p53 reactivation: qHTS assay for re-activators of p53 using a Luc reporter; AID 504706, 2011; hit rate 0.063% among 320,000; H1299 p53-A138V BP100-luciferase reporter, luminescence, 24 h; Potency, µM (series often up to 92.2 µM), for the others: at the highest dose activity change, positive = activation, hits mostly activators; active = well fitted activation curve with a large enough effect; inconclusive = small, poorly fitted or top-dose-only effect; inactive = no such curve, though single readings can be large or run the other way; also: potency is read from the fitted curve at half-maximal effect; % of control where 0% means no effect; nearly all actives have a fitted effect of over 45% in size
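p53-null H1299 cells stably carrying temperature-sensitive p53-A138V and a BP100-luciferase reporter were pinned with compounds (4-point, 1:5 series) and held 24 hrs at 37 deg C. Luminescence was read 10 min after detection reagent.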
TRPV1 agonist: HTS Assay for Compounds that Act as Agonists of the Vanilloid Receptor 1. Transient receptor potential cation channel subfamily V member 1 (Homo sapiens), Q8NER1. TRPV1-expressing cells, Fluo-8 calcium influx, agonist mode. activation, % at 8.33 µM. hit rate 0.19% among 320,000. AID 540275, 2011; in the data active = activation above about 80%; inconclusive = between about 30% and that limit; also: 0% is about no effect
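TRPV1-expressing cells were cultured overnight at 35.5C and loaded with Fluo-8 calcium dye for 40 to 90 min at room temperature. After a 10 s baseline, compound was added and calcium influx was read kinetically for 3 min (ex 480/em 520 nm).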
hERG WT inh: qHTS for Inhibitors of KCHN2 3.1: Wildtype qHTS. U2OS, BacMam KCNH2, thallium flux FluxOr; stronger effect = lower value. activity change, % at 1.84 µM. hit rate 0.37% among 340,000. AID 720551, 2013;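 active = maximum activity change below -70%; inconclusive = maximum activity change between -70% and -50%; inactive = maximum activity change above -50%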; also: % is scaled to controls: 0 for no effect and ±100 for the full control effect
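U2OS cells transduced with wild-type KCNH2 virus are loaded with FluxOr dye for 45 min, and thallium flux is measured in kinetic reads before and after stimulation buffer. Rate constants are normalized to DMSO controls.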
The depositor's hits bear a star; i = inactive; u = inconclusive; x = not tested or not shown. The list is not random: actives were taken first. Their share in the collection is about 2.6%.

SMILES	KCNH2 3.1 inh	ClpP mod	TRPV1 PAM	p53 reactivation	TRPV1 agonist	hERG WT inh
CNc1ccc2ncc(-c3ccccc3C(C)=O)n2n1	x	-4.7%	x	x	x	x
c1ccc(-c2nc3ccccc3c3nc4ccccc4n23)cc1	-3.3	0.1%	3.1	-2.1%	3.4	-11.6
Cc1ccc(Nc2nc(N)nc(CN3CCN(c4ccccc4)CC3)n2)cc1Cl	-74.6*	0.6%	-9.3	0.8%	20.1	12.8
Cc1nc(NCCc2ccccc2)c2oc3ccccc3c2n1	-1.2	-10.9%	-9.0	-0.1%	81.6*	4.7
CCOC(=O)Cc1c(C)nc2cc(-c3ccc(C)cc3)[nH]n2c1=O	-35.5	15.8µM*	-7.1	u	1.8	1.6
COc1cc2c(c(O)c1OC)-c1c(cc(OC)c(OC)c1OC)C[C@@H](C)[C@@H](C)C2	-9.5	1.1%	-5.3	-0.9%	28.2	16.0
Cc1cccc(C=Nc2ccc3c(c2)oc2ccccc23)c1O	-12.2	31.6µM*	-6.1	u	-1.7	-1.2
CO/N=C/c1ccc(N2CCN(C(=O)c3cccc(C(F)(F)F)c3)CC2)c([N+](=O)[O-])c1	-36.9	0.5%	19.8	-10.3%	6.3	-243.5*
Cc1ccc(Nc2nc(N)nc(CN3CCN(C)CC3)n2)cc1C	x	x	-5.2	-18.3%	6.0	x
CCn1c(SCC(=O)NCc2ccco2)nnc1-c1cccc(N(C)C)c1	x	-3.9%	x	x	x	x
CC(C)CCN1CCN(CC(c2ccccc2)c2ccccc2)CC1CCO (stereo not drawn)	-73.5*	x	-15.6	-1.2%	12.0	-19.2
COc1cc(CN2CCC(CO)(Cc3cccc(C(F)(F)F)c3)CC2)ccc1F	-30.0	0.3%	3.2	-1.0%	-2.2	16.4
OC1(C#CCN2CCOCC2)CCCCC1	6.0	-6.7%	6.2	-2.8%	0.4	x
CN(C)c1ccc(-c2nn3c(-c4ccccc4Cl)nnc3s2)cc1	14.9	15.8µM*	-20.5	0.1%	4.2	6.8
N#Cc1ccc(-c2ccc(OCC(=O)Nc3cccnc3)cc2)cc1	12.8	15.8µM*	16.2	1.6%	-0.1	-9.5
Cc1ccc(NC(=O)c2ccc(NCCN)c([N+](=O)[O-])c2)cc1	-2.6	-3.8%	1.7	20.3%	6.2	8.8
CC(=O)N1CCc2cc(CNC(=O)Nc3cc(Cl)ccc3C)ccc21	x	-2.0%	x	x	x	x
Cc1ccc(NC(=S)NCCc2c[nH]c3ccccc23)c(C)c1	-90.8*	0.9%	-5.8	-4.5%	u	22.0
Nc1nc(-c2ccccc2)c(-c2ccccc2)n1N	-7.3	u	0.0	5.8%	8.3	-9.9
Cc1nc(C(F)(F)F)ccc1C(=O)Nc1ccc(C(F)(F)F)cn1	13.7	x	-20.9	1.1%	82.2*	-3.0
Cc1cc(Br)ccc1NC(=O)C1CCN(S(=O)(=O)c2ccc(Br)s2)CC1	x	-0.3%	x	x	x	x
O=C(O)C(=O)/C(=C\c1cccc2ccccc12)c1ccc2ccccc2n1	11.5	15.8µM*	3.7	3.7%	-0.4	28.4
CCOC(=O)c1csc(NC(=O)CSc2nnnn2-c2ccc3c(c2)OCCO3)n1	-15.6	-20.7%	15.5	-3.2%	-2.5	-117.9*
CCOC(=O)c1ccc(NC(=O)c2c(NCc3sccc3C)sc3c2CCCCC3)cc1	x	0.6%	x	x	x	x
Cc1ccc(Nc2n[nH]c(=S)s2)cc1	-5.0	0.1%	x	x	x	3.5
